# Test results from PubChem BioAssay (NCATS).
# Results filed as inconclusive are left out. A call without a number means that no potency is given here. Calls of active or inactive are those of the source. Unless noted, calls follow the shape of the dose curve; as a rule, active = well fitted curve in the direction sought with a large enough effect; inconclusive = small, poorly fitted or top-dose-only effect, or another doubt; inactive = no such curve, though single readings can be large; an effect the other way counts as inactive or inconclusive.
# Experiments:
# [1] = Cytotoxicity counterscreen for NFkB agonists and antagonists (AID 624476); also: potency is read from the fitted curve at half-maximal effect
# [2] = qHTS Assay for Identification of Small Molecule Antagonists for NFkB Signaling Pathway. (AID 624479; calls by dose curve;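 also: pathway stimulated with TNF alpha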; also: potency is read from the fitted curve at half-maximal effect)
# [3] = Cell Proliferation Assay against the TMD8 Cell Line (AID 651645); settings: TMD8 DLBCL cell line proliferation/viability; at 46.1 µM (top of the series) unless noted;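 also: cells exposed to compound for 48 h before reading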
# Method in brief: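 TMD8 ABC DLBCL cells, 500 per well in phenol red-free RPMI with 5% FBS, were treated with compound by pin transfer and incubated 48 hours at 37C, 5% CO2. Viability was read by CellTiter-Glo luminescence, normalised to DMSO (100%) and 9.2 uM bortezomib (0%).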
# [4] = Cell Proliferation Assay against the HBL1 Cell Line (AID 651646); settings: HBL1 DLBCL cells; at 46.1 µM (top of the series) unless noted;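 also: cells exposed to compound for 48 h before reading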
# Method in brief: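 HBL1, 500 cells/well, RPMI no phenol red + 5% FBS; cpd pinned, 48 h 37C/5% CO2; CellTiter-Glo, 15 min RT, luminescence. % activity: DMSO = 100%, bortezomib 9.2 uM final = 0%.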
# [5] = Cell Proliferation Assay against the TMD8 Cell Line (Caspase readout at 16 hrs) (AID 651712); also: potency is read from the fitted curve at half-maximal effect
# Method in brief: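 Caspase-Glo luminescence after 16 h compound exposure of TMD8 cells, 37 °C, 5% CO2. Medium: RPMI without phenol red, 5% FBS. Normalisation: DMSO = 0%, bortezomib 9.2 uM final = 100%.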
# [6] = Cell Proliferation Assay against the TMD8 Cell Line (Caspase readout at 8 hrs) (AID 651713); also: potency is read from the fitted curve at half-maximal effect
# Method in brief: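 Apoptosis read-out: Caspase-Glo luminescence after 8 h compound exposure of TMD8 lymphoma cells at 37C, 5% CO2. Signals were normalized as percent activity between DMSO and bortezomib (9.2 uM final) controls.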
# [7] = qHTS Assay for Identification of Small Molecule Agonists for NFkB Signaling Pathway. (AID 624478);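 also: compounds tested together with TNF alpha at its EC50 of 10 pM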
# Method in brief: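 Compounds were added with 10 pM TNF alpha (EC50 level) to ME-180 NFkB-bla cells in low-serum Opti-MEM and incubated 5 hrs at 37 C. Beta-lactamase FRET read-out used 405 nm excitation and 460 and 530 nm emission.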
# [8] = qHTS assay for small molecule agonists of the antioxidant response element (ARE) signaling pathway (AID 651741; active = well fitted activation curve with a large enough effect in the signal ratio; the % refers to the signal ratio; also: potency is read from the fitted curve at half-maximal effect)
# Method in brief: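 Stably integrated ARE-beta-lactamase reporter HepG2 cells; 16 h compound incubation, 37 C; LiveBLAzer FRET substrate 2 h at room temperature; fluorescence intensity.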
Compound,Potency [1],Potency [2],viability (% of control) [3],"viability, percent of control [4]",Potency [5],Potency [6],outcome [7],Potency [8]
CN[C@@H](C)C(=O)N[C@H]1CCCC[C@H]2CC[C@@H](C(=O)N[C@@H](c3ccccc3)c3cn(CCCCc4ccc(CCCCn5cc([C@@H](NC(=O)[C@@H]6CC[C@@H]7CCCC[C@H](NC(=O)[C@H](C)NC)C(=O)N76)c6ccccc6)nn5)cc4)nn3)N2C1=O,inactive,inactive,7.59%,15.5%,inactive,inactive,,
CCCCCCCc1ccc(CCc2cccc(O)c2C(=O)O)cc1,23.5 µM (active),,64.1%,51.5%,,inactive,inactive,
COc1c(Cl)cc2c([nH]c3cnccc32)c1NC(=O)c1cccnc1C,inactive,,68.9%,62.3%,inactive,inactive,inactive,
CC(C)OC(=O)C1=CN(C(=O)c2ccc(F)c(F)c2)CC(C)(C)c2c1[nH]c1ccccc21,inactive,inactive,9.41%,100%,inactive,inactive,,
O=C1CCCC2=C1C(c1[nH]ncc1Cl)N=C(Nc1nc3ccccc3o1)N2 (stereo not given),inactive,inactive,75.7%,71.6%,inactive,inactive,,
COc1nc(-c2ccc3c(c2)OCO3)n(-c2ccc(NC(=O)CSc3ccccc3)cc2)n1,inactive,inactive,60.1%,68.5%,,inactive,,
O=C(OCC#CCSc1nnc(-c2ccc3ccccc3c2)o1)c1cc2ccccc2s1,inactive,inactive,90%,86.3%,inactive,inactive,,
Nc1cccc(S(=O)(=O)N2CCCN(S(=O)(=O)c3ccc4c(c3)OCCO4)CC2)c1,inactive,,46.2%,78.2%,inactive,inactive,inactive,
COc1ccc(-c2oc3cc(OC)ccc3c2C(=O)c2ccc(C#N)cc2)cc1,inactive,inactive,52.2%,76%,inactive,inactive,,
CCOc1ccc(Cc2cc([C@@H]3O[C@H](CO)[C@@H](O)[C@H](O)[C@@H]3O)ccc2Cl)cc1,inactive,,87.2%,94.2%,inactive,inactive,inactive,
CCN(c1ccccc1)c1cc(NC)[n+](C)c(C)n1,inactive,inactive,99.5%,87.8%,inactive,inactive,,
CN([C@@H](Cc1ccc(OS(=O)(=O)c2cccc3cnccc23)cc1)C(=O)N1CCN(c2ccccc2)CC1)S(=O)(=O)c1cccc2cnccc12,inactive,inactive,72.1%,106%,inactive,inactive,,
c1ccc(-c2nn3c(c2-c2ccnc4cc(OCCN5CCOCC5)ccc24)CCC3)nc1,inactive,,41.4%,77.9%,,inactive,inactive,
N#CC[C@H](C1CCCC1)n1cc(-c2ncnc3[nH]ccc23)cn1,inactive,16.8 µM (active),33.1%,65.7%,inactive,inactive,,
Cc1ccc2c(c1)C(=O)[C@@]1(O)CCN(c3ccccc3)C1=N2,inactive,inactive,77.6%,74.4%,inactive,inactive,,
Cc1ccc(NC(=O)c2cccc(C(C)(C)C#N)c2)cc1Nc1ccc2ncn(C)c(=O)c2c1,inactive,,11.7%,41.4%,26.4 µM (active),,inactive,
CCc1cncnc1N1CCN(Cc2nc3ccc(C(F)(F)F)cc3[nH]2)CC1,inactive,inactive,56.3%,82.4%,,inactive,,
COCCNCCCn1c(C(=O)CF)c(-c2ccc(C)cc2)c2c(N)ncnc21,inactive,inactive,75.8%,86.2%,inactive,inactive,,
COc1ccccc1-c1cccc(-c2c(O)c3cc(C#N)c(Cl)cc3[nH]c2=O)c1,inactive,,86.6%,80.1%,inactive,inactive,inactive,
C[C@@H]1CN(Cc2ccc(F)cc2)[C@@H](C)CN1C(=O)c1cc2c(C(=O)C(=O)N(C)C)cn(C)c2cc1Cl,inactive,inactive,61.8%,78.3%,,inactive,,
Cc1ccc(-n2nc(C(C)(C)C)cc2NC(=O)Nc2ccc(OCCN3CCOCC3)c3ccccc23)cc1,inactive,,66.7%,65.5%,,inactive,inactive,
CCOc1cc(C=C2C(=O)N(c3ccccc3)N=C2C)cc(Cl)c1OCC(=O)OC,inactive,,81.8%,46.9%,inactive,,inactive,
CC(C)(C)OC(=O)CN(Cc1ccc(Cl)cc1)Cc1ccc([N+](=O)[O-])s1,,inactive,7.07%,47%,,inactive,inactive,
C#Cc1cccc(Nc2ncnc3cc(OCCOC)c(OCCOC)cc23)c1,,,58%,74.6%,inactive,inactive,inactive,
CCOc1ccn(-c2ccc(F)cc2)c(=O)c1C(=O)Nc1ccc(Oc2ccnc(N)c2Cl)c(F)c1,,16.8 µM (active),53.5%,68.6%,,,,
CN(C)C(=O)c1ccc(S(=O)(=O)c2ccc(NC(=O)[C@@](C)(O)C(F)(F)F)c(Cl)c2)cc1,,inactive,73%,86.5%,inactive,inactive,inactive,
CCC(C)(C)C(=O)O[C@H]1C[C@@H](C)C=C2C=C[C@H](C)[C@H](CC[C@@H]3C[C@@H](O)CC(=O)O3)[C@H]21,,,80.7% [at 15.4 µM],94.3% [at 15.4 µM],inactive,,,
O=C(NOC[C@H](O)CO)c1ccc(F)c(F)c1Nc1ccc(I)cc1F,,inactive,79.1%,,inactive,inactive,inactive,

Compound,Potency [1],Potency [2],viability (% of control) [3],"viability, percent of control [4]",Potency [5],Potency [6],outcome [7],Potency [8]
Cc1ccnc(NS(=O)(=O)c2ccc(NC(=O)Nc3ccc(S(=O)(=O)Nc4nccc(C)n4)cc3)cc2)n1,inactive,16.8 µM (active),48.6%,,23.5 µM (active),inactive,,
Cn1cnc2c(F)c(Nc3ccc(Br)cc3Cl)c(C(=O)NOCCO)cc21,inactive,inactive,79.9%,76.1%,,inactive,,
COc1ccc(C2=N[C@H](c3ccc(Cl)cc3)[C@H](c3ccc(Cl)cc3)N2C(=O)N2CCNC(=O)C2)c(OC(C)C)c1,inactive,,7.72%,66.4%,,,,
CS(=O)(=O)Oc1ccc2c(NC(N)=O)c(C(=O)c3ccc(Cl)cc3Cl)oc2c1,inactive,,84.9%,78.9%,inactive,inactive,,
O=C(C1CC1)N1CC[C@@H](Cn2c(-c3ccc(-c4ccc5occc5c4)cc3)nc3cnccc32)C1,inactive,,5.56%,48.4%,8.33 µM (active),26.4 µM (active),,
CCn1c(-c2nonc2N)nc2c(C#CC(C)(C)O)ncc(OC[C@H]3CCCNC3)c21,,,22.8%,70.2%,,,,
COc1cc(F)c(F)c(Nc2ccc(I)cc2F)c1NS(=O)(=O)C1(C[C@H](O)CO)CC1,,5.95 µM (active),69.3%,62.4%,,inactive,inactive,
Cc1cc(C=c2sc3nc4ccccc4n3c2=O)c(C)n1-c1ccccc1,,inactive,43.9%,43.7%,inactive,inactive,inactive,
CC[C@H](Nc1ncnc2nc[nH]c12)c1nc2cccc(F)c2c(=O)n1-c1ccccc1,,inactive,19.3%,68.9%,,inactive,inactive,
O=C(Nc1cccnc1)N1CCC(Cc2cccc(Oc3ccc(C(F)(F)F)cn3)c2)CC1,,,36.7%,46.1%,,,inactive,
COc1cc2nccc(Oc3ccc(NC(=O)NC4CC4)c(Cl)c3)c2cc1C(N)=O,,18.8 µM (active),30.4%,83.1%,inactive,inactive,inactive,
Cc1c(C)c2c(c(C)c1O)CCC(C)(COc1ccc(CC3SC(=O)NC3=O)cc1)O2 (stereo not given),,,71.7%,81.5%,,inactive,inactive,21.7 µM (active)
NC(=O)c1ccc(-c2nc(-c3ccc4c(c3)OCCO4)c(-c3ccccn3)[nH]2)cc1,inactive,,83.2%,105%,inactive,inactive,,
S=C(NCc1ccc2c(c1)OCO2)N1CCN(c2ncnc3c2oc2ccccc23)CC1,inactive,,26.5%,40.5%,inactive,,,
Cc1c(CCOc2ccc(C(=O)O)cc2)c2cc(Cl)ccc2n1C(c1ccccc1)c1ccccc1,,,79.3%,34.4%,inactive,inactive,inactive,
Cc1cc([C@@H](C)Nc2ccccc2C(=O)O)c2nc(N3CCOCC3)cc(=O)n2c1,,inactive,14.9%,45.6%,inactive,inactive,inactive,
CN(C)c1ccc(C2Nc3ccc4ccccc4c3C3=C2C(=O)CC(C)(C)C3)cc1Br (stereo not given),inactive,,64.8%,69.1%,inactive,inactive,,
CNC(=O)c1ccc(N2C(=S)N(c3ccc(C#N)c(C(F)(F)F)c3)C(=O)C2(C)C)cc1F,inactive,,78.7%,83.2%,inactive,inactive,,
OCCC#Cc1nc(-c2ccc(F)cc2)c(-c2ccncc2)n1CCCc1ccccc1,,14.9 µM (active),67.4%,55.3%,,,inactive,
CCC(C)n1ncn(-c2ccc(N3CCN(c4ccc(OC[C@H]5CO[C@](Cn6cncn6)(c6ccc(Cl)cc6Cl)O5)cc4)CC3)cc2)c1=O (stereo not given in full),,,77.9%,77%,inactive,inactive,,
Cc1cc(SCc2sc(-c3ccc(C(F)(F)F)cc3)nc2C)ccc1OCC(=O)O,,,88.2%,114%,,inactive,inactive,
O=C(O)c1ccc(-c2c[nH]c3ccc(-c4ccccc4)cc23)cc1C1CCCC1,,14.9 µM (active),83.2%,93.3%,inactive,inactive,,
COc1cc(Nc2ncc3c(n2)-c2ccc(Cl)cc2C(c2c(F)cccc2OC)=NC3)ccc1C(=O)O,,inactive,31.4%,53%,,inactive,inactive,
COc1ccc(COc2cc3oc(=O)c4cc(C(C)O)ccc4c3cc2OC)cc1 (stereo not given),,inactive,57.4%,45.7%,inactive,,,
CN(C(=O)c1ccc(F)cc1C(F)(F)F)C1CCN(c2nnc(-c3ccnn3C)c3ccccc23)CC1,inactive,inactive,70.8%,65.3%,,inactive,,
CC1(C)CNc2cc(NC(=O)c3cccnc3NCc3ccncc3)ccc21,inactive,,49.2%,86%,,inactive,,
C/C(=C\C(=O)Nc1ccccc1C(=O)O)c1ccc2ccccc2c1,,,53.7%,70.3%,,inactive,inactive,
